Results from PubChem BioAssay AID1347417 (National Center for Advancing Translational Sciences (NCATS), 2020).
The campaign covered roughly 120,000 compounds. About 5,300 (4.4%) were called active. Not shown: some 22% with an inconclusive outcome. The entries come from a sample that favours actives as a whole. Values without a mark were called inactive. Calls follow the shape of the dose curve; as a rule, active = well fitted inhibition curve with a large enough effect; inconclusive = small, poorly fitted or top-dose-only effect; inactive = no such curve, though single readings can be large or run the other way.

assay: qHTS Primary assay for Inhibitors of Plasmodium falciparum Dd2 growth in vitro; also: nearly all actives have a fitted effect of over 65% in size;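 as to activity, negative = inhibition: plate controls were DMSO vehicle for no effect and reference drug for full effect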; settings: P. falciparum Dd2 growth, SYBR Green, 72 h; series mostly up to 28.9 µM; activity, negative = inhibition: at the top concentration
How it was run: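 Infected erythrocytes (Dd2, 0.3% parasitemia, 2.5% hematocrit final) are added to compound in RPMI-1640/Albumax II medium, grown 72 h at 37C in low oxygen, then lysed with saponin/Triton-X containing SYBR Green and read by fluorescence.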
Potency is read from the fitted curve at half-maximal effect.

Row | SMILES | activity, negative = inhibition | outcome | Potency
1 | COc1ccccc1N1CCN(c2ncnc3onc(-c4ccc(F)cc4)c23)CC1 | -11.9% | – | –
2 | CN1C(=O)CS(=O)C12CCN(S(=O)(=O)c1ccc(F)cc1)CC2 (centres undefined) | 1.13% | – | –
3 | O=C(NC1CCCN(c2cc(-c3ccc(Cl)cc3)[nH]n2)C1)c1ccncc1 (centres undefined) | -9.77% | – | –
4 | CCOc1ccccc1C(=O)N1CCC2(CC1)CN(C(C)=O)CC2COC (centres undefined) | -6.6% | – | –
5 | NCc1ccc(-c2cncnc2)cc1 | 0.276% [at 44.1 µM] | – | –
6 | CCOC(=O)C1CCN(c2nc3c(S(=O)(=O)c4ccc(CC)cc4)nnn3c3ccc(Cl)cc23)CC1 | – | inactive | –
7 | CC(=O)c1ccc(NC(=O)c2nc3nc(C)cc(C(F)F)n3n2)cc1 | 4.1% | – | –
8 | CC1(C)[C@H](Cc2cc(-c3ccccc3)on2)C[C@@H]1NS(C)(=O)=O | – | inactive [at 44.1 µM] | –
9 | CN(C)c1cccc(C(=O)Nc2nc3ccc(S(=O)(=O)NC(C)(C)C)cc3s2)c1 | – | – | 11.2 µM (active)
10 | COc1ccccc1C(=O)NCCn1cc(SCc2ccccc2Cl)c2ccccc21 | – | – | 3.98 µM (active)
11 | CCN1CC2(CCN(C(=O)c3cc4c(cc3OC)CCC4)CC2)OC1=O | 0.279% | – | –
12 | NC(=O)c1cccc(-c2ccc3c(n2)CN(Cc2ccc(C(F)(F)F)cc2)C(=O)CO3)c1 | -1.99% | – | –
13 | CCc1cccc(-n2nnnc2N2CCN(C(=O)Nc3ccc(C)c(OC)c3)CC2)c1 | -18.1% | – | –
14 | CC(C)(C)OC(=O)N1CCC(c2c(C(=O)NCCc3ccsc3)cnn2-c2ccc(F)cc2F)CC1 | – | – | 8.91 µM (active)
15 | Cc1c(CNC(=O)c2ccc3c(c2)[nH]c(=O)n3C2CCC(O)CC2)cnn1C (centres undefined) | – | inactive | –
16 | CCOC(=O)c1ccc(NC(=O)C2CC(=O)N(c3ccc(C(C)C)cc3)C2)cc1 (centres undefined) | 10.8% | – | –
17 | O=C(CCCc1ccccc1)N1CCCC(c2nc(C3CCOCC3)no2)C1 (centres undefined) | -17.4% | – | –
18 | CCN(CCCNC(=O)Cn1ncc2c([nH]c3ccccc32)c1=O)c1cccc(C)c1 | -14.7% | – | –
19 | O=C(Nc1ccc2nc(SCCOc3ccccc3)sc2c1)c1ccco1 | – | – | 4.47 µM (active)
20 | CN(C)C[C@H]1C[C@@H](CO)CN(C(=O)CCc2ccncc2)C1 | 7.96% | – | –
21 | COC(=O)c1ccc(NC(=O)c2cc(S(=O)(=O)N3CCC(C)CC3)cn2C)cc1 | 13.3% | – | –
22 | O=C1NCCCCCN(Cc2cccnc2)[C@@H]2CN(C(=O)C3CCCCC3)CC[C@@H]12 | 6.03% | – | –

Row | SMILES | activity, negative = inhibition | outcome | Potency
23 | C[C@]1(O)CCN(C(=O)c2ccc(N3CC(=O)NC3=O)cc2)C[C@@H]1O | -0.0782% | – | –
24 | Cc1nn2c(c1-c1ccnn1C(C)C)N(C(=O)c1ccc(Oc3ccccc3)cc1)CCC2 | – | inactive | –
25 | Cc1ccc(NC(=O)N2CCC(OC3CCN(S(C)(=O)=O)CC3)CC2)cc1F | – | – | 0.447 µM (active)
26 | COc1ccccc1Nc1c2c(nc3ccc(NC(=O)/C=C/c4cc(OC)c(OC)c(OC)c4)cc13)CCCC2 | – | – | 3.98 µM (active)
27 | O=C1NCc2ccccc2CC12CCCN(Cc1ccc(F)cc1O)C2 (centres undefined) | – | – | 4.47 µM (active)
28 | CNC(=O)CCC[C@H]1NC[C@@H]2CCCN3CCC[C@H]1[C@H]23 | 5.79% | – | –
29 | O[C@@H]1C[C@@H](c2nc(Cc3ccc(F)cc3Cl)no2)N(Cc2ncc[nH]2)C1 | -8.76% [at 44.1 µM] | – | –
30 | CCCC1c2nccn2CCCN1C(=O)c1ccc(OC)nc1 (centres undefined) | – | inactive | –
31 | c1cncc(CNc2cc(-c3cnc4ccccc4n3)c3cc[nH]c3n2)c1 | – | – | 3.98 µM (active)
32 | CCOC(=O)c1c(C)oc2nc(C)nc(N3CCN(c4ccc(OC)cc4)CC3)c12 | – | – | 10 µM (active)
33 | CN1CCC(N2CC[C@H](c3nc4ccccc4s3)C2)CC1 | -17.2% [at 44.1 µM] | – | –
34 | CC(C)c1ccc(N2C(=O)N[C@@H]3CCN(C(=O)c4ccc(C(C)(C)C)cc4)[C@@H]3C2=O)cc1 | -1.05% [at 44.1 µM] | – | –
35 | COC[C@@H]1CN(Cc2cnn(C)c2C)C[C@H]1c1nc(C2CC2)no1 | -16.5% | – | –
36 | CCN1CC2(CCN(C(=O)c3cc4c(nc3OC)CCC4)CC2)OC1=O | – | – | inactive
37 | CCc1ccccc1NC(=O)c1cnn(-c2ccc(F)cc2)c1C1CCNCC1 | -14% | – | –
38 | CCc1nc2ccc(C(=O)N3CCN(c4cccc(Cl)c4)CC3)cc2nc1CC | -17.5% | – | –
39 | Cc1nc(SCC(=O)N2CCN(c3ccccc3)CC2)[nH]c(=O)c1C | 2.9% | – | –
40 | COc1ccc(CCNC(=O)c2nn(C)c3c2CSc2ccccc2-3)cc1OC | – | inactive | –
41 | Cc1ccc(NC(=O)N2CCc3[nH]c4ccc(F)cc4c3C2)cc1 | -6.6% | – | –
42 | COCC(=O)Nc1ccc([C@@H](O)[C@H]2COCC(=O)N2Cc2ccc(C(F)(F)F)cc2)cc1 | – | – | 12.6 µM (active)
43 | CN1CCC2(C1)CN(CC1CCOCC1)c1ccc(C(=O)NCCCn3ccnc3)cc12 (centres undefined) | – | inactive [at 44.1 µM] | –
44 | CC1=C[C@@H](CC#N)[C@H](C(C)C)C[C@H]1CC(=O)N1CCN(C)CC1 | -5.72% [at 44.1 µM] | – | –
